Consider 5 compounds from PubChem BioAssay.

Molecules are shown by their SMILES. Active and inactive are the calls of the source. Unless noted, no rule for the calls is given here.

A short description of experiment [1]: anti-His antibody binders, primary screen, artefact control for SMM control protein annotation, biochemical, small-molecule microarray, 635 nm fluorescence (AID 1128).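 Also: score merges feature fluorescence with signal-to-noise for each printed compound spot.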 The settings on record: anti-His Alexa647 antibody binding, higher = more signal.
Experiment [2] deals with Human papillomavirus type 1a E7 protein (residues 1-88). Briefly: HPV1a E7 small-molecule binders, primary screen, biochemical, small-molecule microarray, residues 1-88, 635 nm (AID 1129). The settings on record: small-molecule microarray binding, fluorescence 635 nm; higher = more signal.
In experiment [3] the target is Focal adhesion kinase 1 (Homo sapiens) (UniProt Q05397). Put plainly: small-molecule microarray binders of FAK, primary screen, biochemical, 635/667 nm fluorescence, BSA, DTT (AID 1130).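 Also: composite of spot emission at 667 nm and signal to noise over triplicate slides.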 As to conditions: PTK2 binding, 635 nm fluorescence, higher = more signal.
Sequence of Focal adhesion kinase 1 (Homo sapiens) (Q05397 whole entry, looked up): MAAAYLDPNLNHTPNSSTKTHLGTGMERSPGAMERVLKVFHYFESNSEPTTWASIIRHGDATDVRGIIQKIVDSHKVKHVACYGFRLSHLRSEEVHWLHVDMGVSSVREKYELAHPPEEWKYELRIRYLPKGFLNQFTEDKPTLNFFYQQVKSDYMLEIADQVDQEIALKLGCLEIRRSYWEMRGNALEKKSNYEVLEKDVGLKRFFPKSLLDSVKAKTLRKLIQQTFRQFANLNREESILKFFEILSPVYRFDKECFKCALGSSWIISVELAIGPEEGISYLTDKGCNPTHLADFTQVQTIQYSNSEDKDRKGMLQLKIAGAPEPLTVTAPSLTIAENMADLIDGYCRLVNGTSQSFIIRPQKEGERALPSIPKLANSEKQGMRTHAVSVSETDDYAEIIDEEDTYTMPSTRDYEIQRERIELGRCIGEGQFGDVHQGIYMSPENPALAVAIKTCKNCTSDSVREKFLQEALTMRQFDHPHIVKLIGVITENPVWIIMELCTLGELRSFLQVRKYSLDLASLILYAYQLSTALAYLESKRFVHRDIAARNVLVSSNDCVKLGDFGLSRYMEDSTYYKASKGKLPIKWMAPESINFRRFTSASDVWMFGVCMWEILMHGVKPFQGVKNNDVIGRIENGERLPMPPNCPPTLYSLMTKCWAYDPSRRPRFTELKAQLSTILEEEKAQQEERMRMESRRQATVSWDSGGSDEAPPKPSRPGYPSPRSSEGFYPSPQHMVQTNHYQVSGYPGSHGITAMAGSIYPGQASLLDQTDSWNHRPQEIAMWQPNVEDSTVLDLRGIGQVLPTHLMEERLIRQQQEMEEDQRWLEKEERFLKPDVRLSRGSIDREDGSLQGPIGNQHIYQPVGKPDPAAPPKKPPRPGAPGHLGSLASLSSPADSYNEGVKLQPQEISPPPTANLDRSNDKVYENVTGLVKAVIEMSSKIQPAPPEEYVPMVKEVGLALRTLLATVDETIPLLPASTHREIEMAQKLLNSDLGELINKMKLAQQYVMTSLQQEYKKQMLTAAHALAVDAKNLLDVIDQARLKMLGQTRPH
Experiment [4] deals with Fibrinogen (Alexa647-labelled). Briefly: fibrinogen binders on compound microarrays, profiling panel, artefact control for SMM control-protein annotation, biochemical, small-molecule microarray, 635/667 nm fluorescence (AID 1131).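 Also: z-score merges 667 nm fluorescence with per-spot signal-to-noise over triplicate slides.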 The settings on record: fibrinogen-A647 binding fluorescence, higher = more signal.
In experiment [5] the target is Follistatin (Homo sapiens) (UniProt P19883). Put plainly: follistatin binders on small-molecule microarrays, primary screen, biochemical, small-molecule microarray, 635/667 nm fluorescence (AID 1132). The settings on record: FST binding, 635 nm fluorescence, higher = more signal.
Sequence of Follistatin (Homo sapiens) (P19883 whole entry, looked up): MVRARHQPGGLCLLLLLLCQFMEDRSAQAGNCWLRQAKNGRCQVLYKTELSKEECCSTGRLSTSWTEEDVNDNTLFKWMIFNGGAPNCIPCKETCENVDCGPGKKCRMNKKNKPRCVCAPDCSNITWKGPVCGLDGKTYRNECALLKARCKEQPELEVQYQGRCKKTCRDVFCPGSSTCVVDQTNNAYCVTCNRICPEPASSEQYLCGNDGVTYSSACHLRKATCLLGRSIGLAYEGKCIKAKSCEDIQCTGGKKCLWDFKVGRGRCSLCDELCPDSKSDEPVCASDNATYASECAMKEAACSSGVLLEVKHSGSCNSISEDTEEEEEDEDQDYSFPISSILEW
The target of experiment [6] is Fibroblast growth factor 2 (Homo sapiens) (UniProt P09038). Put plainly: FGF2 binders on small-molecule microarrays, primary screen, biochemical, small-molecule microarray, 635/667 nm fluorescence (AID 1133). As to conditions: small-molecule microarray binding, FGF2, fluorescence 635/667; higher = more signal.
Sequence of Fibroblast growth factor 2 (Homo sapiens) (P09038 whole entry, looked up): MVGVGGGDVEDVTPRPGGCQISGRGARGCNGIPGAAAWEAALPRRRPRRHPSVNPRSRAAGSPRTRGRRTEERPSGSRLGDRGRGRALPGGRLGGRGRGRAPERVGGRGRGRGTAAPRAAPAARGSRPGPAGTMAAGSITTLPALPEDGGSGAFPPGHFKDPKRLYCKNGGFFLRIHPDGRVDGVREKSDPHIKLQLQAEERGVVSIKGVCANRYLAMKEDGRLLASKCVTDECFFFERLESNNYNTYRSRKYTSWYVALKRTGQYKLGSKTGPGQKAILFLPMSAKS
Experiment [7] is described as follows: mitochondrial membrane potential change in A549 cells, profiling panel, cell-based, JC-1 fluorescence, basal, 24 h, 100 nL (AID 1138).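 Also: A549 lung adenocarcinoma cells under basal conditions with no added stimulus; test concentration not given here.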 The settings on record: higher = more signal.
The next experiment deals with Lefty1. Put plainly: Lefty1 binders on small-molecule microarrays, primary screen, biochemical, small-molecule microarray, 635/667 nm fluorescence (AID 1139). The settings on record: small-molecule microarray binding, fluorescence 635/667; higher = more signal.
The subject of experiment [8] is wheat germ agglutinin (Triticum aestivum), Alexa647-labelled. Briefly: wheat germ agglutinin binders on compound microarrays, profiling panel, artefact control for SMM control-protein annotation, biochemical, small-molecule microarray, 635/667 nm fluorescence (AID 1140).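 Also: score merges 667 nm feature emission with signal to noise over triplicate slides.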 The settings on record: WGA-A647 binding, 635 nm fluorescence, higher = more signal.
Experiment [9] addresses Luciferin 4-monooxygenase (Photinus pyralis) (UniProt P08659). Put plainly: firefly luciferase enzyme inhibitors, primary screen, biochemical, luminescence, purified enzyme, 2006 set (AID 1141).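 Also: cell-free assay with purified firefly luciferase at 100 ng per well in PBS; test concentration not given here.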 As to conditions: SteadyGlo luminescence, 30 min, higher = more signal, called active from +8 up or from −8 down.
Experiment [10] deals with Wnt5a (protein binding on small-molecule microarray). Put plainly: Wnt5a binders on small-molecule microarray, primary screen, biophysical, 635/667 nm fluorescence (AID 1142).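 Also: fluorescence read at 667 nm with signal to noise per printed feature.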 As to conditions: 635 nm fluorescence, higher = more signal.
Experiment [11] can be described thus: cell viability in Huh7 cells, primary screen, cytotoxicity control for HCV replication inhibitor project, CellTiter-Glo luminescence, basal, 48 h (AID 1143).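 Also: Huh7 hepatoma cells carrying a hepatitis C replication reporter with no stimulus; test concentration not given here.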 The settings on record: Huh7 HCV replicon, higher = more signal, called active from +8 up or from −8 down. (In general: Cellular ATP, detected with luciferase, serves as a proxy for viable cell number.)
The nature of experiment [12]: P. aeruginosa biofilm formation inhibitors, primary screen, PAO1 strain, BacTiter-Glo luminescence, LB-PBS (AID 1144). As to conditions: 12 h, higher = more signal.
The nature of experiment [13]: CREB reporter modulators without forskolin, primary screen, cell-based, PC12, CRE-LacZ reporter, unstimulated (AID 1145). The settings on record: no forskolin, luminescence, 4.5 h, higher = more signal, called active from +8 up or from −8 down.
A short description of experiment [14]: CREB reporter modulators under forskolin, primary screen, cell-based, PC12, CRE-LacZ reporter, forskolin-stimulated (AID 1146).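 Also: PC12 cells with 6xCRE LacZ reporter stimulated by forskolin 10 µM; beta-galactosidase reporter signal reflecting CREB driven transcription.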 As to conditions: luminescence, 4.5 h, higher = more signal, called active from +8 up or from −8 down.
The target of experiment [15] is Streptavidin (Streptomyces avidinii) (UniProt P22629). Briefly: streptavidin binders on small-molecule microarray, primary screen, artefact control for SMM compound annotation, biophysical, 635/667 nm fluorescence (AID 1147).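 Also: signal reflects streptavidin binding to arrayed compounds as a control protein.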 The settings on record: streptavidin binding, higher = more signal.
Sequence of Streptavidin (Streptomyces avidinii) (P22629 whole entry, looked up): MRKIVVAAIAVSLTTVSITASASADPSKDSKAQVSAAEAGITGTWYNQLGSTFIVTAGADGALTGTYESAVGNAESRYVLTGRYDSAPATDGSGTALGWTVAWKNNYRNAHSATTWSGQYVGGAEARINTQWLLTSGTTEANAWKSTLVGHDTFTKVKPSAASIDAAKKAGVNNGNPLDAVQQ
The nature of experiment [16]: small-molecule binders of probe aInhba, primary screen, biochemical, small-molecule microarray, 635/667 nm fluorescence (AID 1148).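 Also: score merges 667nm spot fluorescence with signal-to-noise for antibody binding to printed compounds.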 The settings on record: higher = more signal.
The target in experiment [17] is Torsin-1A (Homo sapiens) (UniProt O14656). Briefly: torsin A binders from cell lysate, primary screen, small-molecule microarray, wild-type, 635/667 nm (AID 1149). As to conditions: COS7 hTOR1A-WT lysate, 635 nm fluorescence, higher = more signal.
Sequence of Torsin-1A (Homo sapiens) (O14656 whole entry, looked up): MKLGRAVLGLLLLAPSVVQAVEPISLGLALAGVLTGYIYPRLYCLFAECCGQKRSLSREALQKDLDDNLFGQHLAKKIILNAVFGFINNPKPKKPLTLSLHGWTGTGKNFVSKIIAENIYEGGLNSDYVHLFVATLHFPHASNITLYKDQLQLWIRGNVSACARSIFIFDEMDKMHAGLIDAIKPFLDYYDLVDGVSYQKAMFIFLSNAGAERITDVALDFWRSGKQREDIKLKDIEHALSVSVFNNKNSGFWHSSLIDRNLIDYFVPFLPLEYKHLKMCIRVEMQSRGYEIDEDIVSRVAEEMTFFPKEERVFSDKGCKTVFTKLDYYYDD
The target is the same in experiment [18]. Briefly: small-molecule binders of mutant TOR1A in lysate, primary screen, cell lysate, small-molecule microarray, COS7 lysate, 635/667 nm fluorescence (AID 1150).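 Also: score pools 667 nm emission and signal to noise measuring lysate protein binding.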 As to conditions: COS7 hTOR1A mutant lysate, 635 nm fluorescence, higher = more signal.
In experiment [19] the test system is Sonic hedgehog protein (Shh). Briefly: small-molecule binders of Shh protein, primary screen, biochemical, small-molecule microarray, 635/667 nm fluorescence (AID 1151).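 Also: Shh protein binding to compounds spotted on small-molecule microarray slides; score combines spot fluorescence intensity with signal-to-noise across triplicate slides.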 The settings on record: small-molecule microarray binding, 635 nm fluorescence; higher = more signal.

Sequence of Luciferin 4-monooxygenase (Photinus pyralis) (P08659 whole entry, looked up): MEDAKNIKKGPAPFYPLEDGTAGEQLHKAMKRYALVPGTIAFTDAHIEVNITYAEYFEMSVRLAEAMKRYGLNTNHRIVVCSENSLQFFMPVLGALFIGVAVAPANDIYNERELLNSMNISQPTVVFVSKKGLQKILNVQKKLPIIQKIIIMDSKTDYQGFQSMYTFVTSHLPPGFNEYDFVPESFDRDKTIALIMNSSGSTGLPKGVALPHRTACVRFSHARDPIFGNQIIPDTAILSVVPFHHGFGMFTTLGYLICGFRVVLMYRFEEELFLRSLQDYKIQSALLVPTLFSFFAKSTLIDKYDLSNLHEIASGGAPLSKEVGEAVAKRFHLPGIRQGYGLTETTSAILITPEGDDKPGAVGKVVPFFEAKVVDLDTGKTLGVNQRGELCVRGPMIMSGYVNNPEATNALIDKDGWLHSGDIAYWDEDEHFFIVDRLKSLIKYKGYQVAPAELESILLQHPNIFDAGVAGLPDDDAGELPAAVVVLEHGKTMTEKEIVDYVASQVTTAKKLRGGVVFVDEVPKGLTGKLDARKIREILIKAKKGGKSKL

For the compound `COC(=O)[C@@]1(Cc2ccc(F)cc2)[C@H]2c3cc(C(=O)N(C)C)n(CCN4CCOCC4)c3C[C@H]2CN1C(=O)c1ccccc1`, the composite z-score in [1] was 1.65; in experiment [2], 1.19; in experiment [3], 1.14; in [4] it was 0.32; in [5], -0.0389; in experiment [6], -0.708. The composite z-score was -0.0199 in the experiment with Lefty1; 0.331 in experiment [8]; 0.483 in [10]; 1.36 in experiment [15]; 0.17 in experiment [16]; 2.73 with Torsin-1A (Homo sapiens) [17]. Further, the composite z-score in the experiment with Torsin-1A (Homo sapiens) [18] is 2.17; in experiment [19] it was -0.976. For the same compound, the z-score in experiment [7] is 0.147; in experiment [9], 2.64 (inactive); in experiment [11] it was -1.02 (inactive); in experiment [12] it was 0.263 (inactive); in [13], -0.372 (inactive); in experiment [14], 0.823 (inactive).

For `CCOC(=O)C1=CC[C@@H](c2ccc(F)cc2)N(S(=O)(=O)c2ccc(C)cc2)[C@H]1c1ccc([N+](=O)[O-])cc1`, the composite z-score in experiment [1] is 0.353; in [2] it was 1.19; in experiment [3], 0.866; in [4], 0.954; in experiment [5], 0.283; in experiment [6], -0.218. The composite z-score with Lefty1 was 0.242; in experiment [8], 0.742; in [10] it was 0.0382; in [15], 0.812; in [16], 0.0131; with Torsin-1A (Homo sapiens) [17] it was -0.116. The composite z-score was 0.599 with Torsin-1A (Homo sapiens) [18] and -0.0316 in experiment [19]. The z-score is 1.83 in [7]; 2.28 (inactive) in experiment [9]; -2.52 (inactive) in [11]; -1.24 (inactive) in experiment [12]; -1.73 (inactive) in experiment [13]; 0.66 (inactive) in [14].

On to `CN1C(=O)[C@]2(CCS(=O)(=O)c3ccccc3)N=C(c3ccc(OCCCO)cc3)O[C@@H]2c2ccccc21`, for which the composite z-score in experiment [1] came out at 2.44; in [2], 1.27; in experiment [3], 1.26; in experiment [4] it was 0.495; in experiment [5], 1.47; in experiment [6], 0.699. Moreover, the composite z-score turned out to be 0.34 in the experiment on Lefty1; 0.318 in [8]; 0.088 in experiment [10]; 0.294 in experiment [15]; 0.174 in [16]; 0.0148 in the experiment with Torsin-1A (Homo sapiens) [17]. Further, the composite z-score with Torsin-1A (Homo sapiens) [18] stood at 1.16; in experiment [19], 1.54. Also, the z-score was 1.87 in experiment [7]; -1.76 (inactive) in [9]; -3.67 (inactive) in experiment [11]; 1.24 (inactive) in experiment [12]; 1.34 (inactive) in experiment [13]; -0.547 (inactive) in [14].

Consider `Cc1ccc(S[C@]2(C(=O)NCCN3CCOCC3)CC(=O)N(C3CCCCC3)[C@@H]2c2ccc(CO)cc2I)cc1`, for which the composite z-score came out at 0.893 in experiment [1]; 1.2 in experiment [2]; 1.14 in [3]; 0.926 in experiment [4]; 0.972 in experiment [5]; 0.236 in experiment [6]. The composite z-score in the experiment on Lefty1 was 1.21; in [8], 0.977; in [10] it was 0.328; in experiment [15], 1.24; in [16], -0.117; with Torsin-1A (Homo sapiens) [17], 0.383. Also, the values for the composite z-score (in the experiment with Torsin-1A (Homo sapiens) [18]; in experiment [19]) were 1.15 and 1.94, respectively. The z-score was 1.23 in [7]; 0.827 (inactive) in experiment [9]; -2.19 (inactive) in experiment [11]; -0.435 (inactive) in experiment [12]; -0.231 (inactive) in experiment [13]; 0.341 (inactive) in [14].

For the compound `CC(C)[Si](C#CCCCC#N)(O[C@H](c1ccccc1)c1cn([C@H](C)c2ccccc2)nn1)C(C)C`, the composite z-score in experiment [1] was 0.67; in experiment [2], 0.893; in [3], -0.0546; in experiment [4] it was 0.464; in experiment [5], 0.661; in experiment [6], 0.286. The composite z-score amounted to 0.739 in the experiment with Lefty1; 0.0425 in experiment [8]; 0.0952 in experiment [10]; 0.492 in [15]; 0.0183 in experiment [16]; 0.0529 with Torsin-1A (Homo sapiens) [17]. In addition, the composite z-score with Torsin-1A (Homo sapiens) [18] is 0.28; in [19] it was 1.09. In addition, the z-score in experiment [7] is 2.34; in [9], -0.863 (inactive); in experiment [11], -1.75 (inactive); in experiment [12] it was -0.0514 (inactive); in experiment [13] it was -0.23 (inactive); in experiment [14] it was 0.301 (inactive).
